Measurements as given in PubChem BioAssay (NCI).
The panel holds about 83,000 compounds, 20% with a hit somewhere; the sample as a whole holds those more often.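 Testing used 96-well plates and a 48-hour single-concentration exposure. Example: -40 means 40% of the starting cells died.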 A number with no mark means an inactive call. Active and inactive are the calls of the source. Rule for the calls: active = growth percent below 10; inactive = the rest.

Legend:
Test in all cases: NCI-60 one-dose screen, 48 h (100 = growth as untreated, 0 = no growth, -100 = all killed)
Details in all cases: 10 µM unless noted
NCI-H23 lung = test system: NCI-H23 lung
NCI-H226 lung = test system: NCI-H226 lung
NCI-H322M lung = test system: NCI-H322M lung
HOP-62 NSCLC = test system: HOP-62 NSCLC
NCI-H460 lung = test system: NCI-H460 lung
HOP-92 NSCLC = test system: HOP-92 NSCLC
NCI-H522 lung = test system: NCI-H522 lung
A549/ATCC NSCLC = test system: A549/ATCC NSCLC
786-0 renal = test system: 786-0 renal
COLO 205 colon = test system: COLO 205 colon
DU-145 prostate = test system: DU-145 prostate
K-562 leukemia = test system: K-562 leukemia
MALME-3M melanoma = test system: MALME-3M melanoma
MDA-MB-231 breast = test system: MDA-MB-231 breast
RXF 393 renal = test system: RXF 393 renal
SF-268 CNS = test system: SF-268 CNS
SF-295 CNS = test system: SF-295 CNS
SF-539 CNS = test system: SF-539 CNS
UACC-257 melanoma = test system: UACC-257 melanoma
M14 melanoma = test system: M14 melanoma

Structure (SMILES)	growth (NCI-H23 lung) [%]	growth (NCI-H226 lung) [%]	growth (NCI-H322M lung) [%]	growth (HOP-62 NSCLC) [%]	growth (NCI-H460 lung)	growth (HOP-92 NSCLC)	growth (NCI-H522 lung)	growth (A549/ATCC NSCLC)	growth (786-0 renal)	growth (COLO 205 colon)	growth (DU-145 prostate)	growth (K-562 leukemia)	growth (MALME-3M melanoma) [%]	growth (MDA-MB-231 breast) [%]	growth (RXF 393 renal)	growth (SF-268 CNS)	growth (SF-295 CNS)	growth (SF-539 CNS)	growth (UACC-257 melanoma) [%]	growth (M14 melanoma)
COc1ccc(Cl)cc1NC(=O)c1cc2c([nH]1)-c1nc(NC(=O)C(C)(C)C)sc1CC2	57.8	57.7	75.5	61.7	18.3%	51.4%	38%	60.6%	93.2%	78.1%	59.9%	10.6%	74.1	33.1	99%	45.3%	84.2%	-14.6% (active)	94.4	71.7%
COc1ccc(CCNC=O)cc1OC	101	89.1	96.4	107	102%	93.4%	131%	107%	99.2%	96.3%	102%	115%	90	112	87.9%	104%	103%	91.5%	108	100%
COc1ccc(/C=C/C(=O)c2ccc(-n3cc(CN4CCN(c5cc6c(cc5F)c(=O)c(C(=O)O)cn6C5CC5)CC4)nn3)cc2)cc1OC	50.6	32.4	52.6	38.7	53.1%	81.6%	49.5%	15.7%	43.7%	60.9%	45.8%	7.81% (active)	57.5	55.4	4.51% (active)	59.5%	67.5%	7.09% (active)	62	28.2%
O=C(C[n+]1cccc(Br)c1)c1ccc2c(c1)CCCC2	92	93.2	101	89	105%	70.5%	80.5%	95.9%	88.3%	91.4%	110%	100%	96.6	99.4	117%	103%	104%	98.6%	112	92.4%
Nc1ccc(S(=O)(=O)Nc2ccnn2-c2ccccc2)cc1	107	106	95	112	108%	97.9%	101%	97.7%	105%	109%	118%	89%	103	102	120%	107%	102%	103%	103	109%
O=C(Nc1cccc(-n2ccc3c(NC(=O)c4ccccc4)nccc32)c1)Nc1ccc(Cl)c(C(F)(F)F)c1	13	21.7	39.5	33.4	-0.783% (active)	2.86% (active)	-51.5% (active)	9.59% (active)	-14.8% (active)	-51.6% (active)	-19.3% (active)	3.03% (active)	33.6	13.7	-41.7% (active)	8.59% (active)	-6.24% (active)	8.31% (active)	46.2	2.96% (active)
Nc1nccc(=S)[nH]1	92.7	103	101	100	107%	110%	63.2%	74.3%	99.7%	127%	112%	97.8%	112	112	92.5%	98.6%	103%	107%	75.7	106%
Nc1ncc(-c2ccc3ncnc(Nc4cncc(Cl)c4)c3c2)cn1	65.1	55.2	29.8	65.6	67.8%	-0.664% (active)	55.5%	65.4%	65.8%	75.6%	49.7%	82.9%	38.7	66.5	60.3%	68.2%	77.2%	78.1%	82.9	77.9%
